PubChem BioAssay (EPA / NIEHS)
Values joined by “and” are separate entries in the source; they are usually repeats but may differ in a detail not shown here. Identical values can stand only once. Results filed as inconclusive are left out. A structure can be active in one record and inactive in another. Active and inactive are the calls of the source. Rule for the calls, unless noted: active = hit-call score of the fitted dose curve at least 0.9, where 1 is the maximum; inconclusive = response in the unintended direction; inactive = score below 0.9.

What was measured:
[1] = CPHEA_Stoker_NIS_Cytotoxicity: Cytotoxicity Assessment for CPHEA's Radioactive Iodide Uptake (RAIU) Assay for Sodium/Iodide Symporter (NIS) Inhibition, Stoker and Laws Labs (AID 2283897);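 for AC50: active means loss of ATP signal versus DMSO meaning cytotoxicity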
Procedure, shortened: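 ATP luminescence (Cell Titer Glo) measured viability, with loss of signal normalized to DMSO controls. Cells: hNIS-HEK293T-EPA, seeded 40 hours prior. Dosing: 0.001–100uM, 2 hours, room temperature, uptake buffer pH 7.4.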

[2] = tested on: frog Estrogen Receptor (ER2), gene 100174814; experiment: ATG_frER2_XSP2: Attagene TRANS-FACTORIAL Multi-Species (XSP2) HepG2 Assay for frog Estrogen Receptor (ER2) (AID 2283828)
Procedure, shortened: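 Multiplexed transactivation in HepG2: frog estrogen receptor fused to Gal4 drives a UAS reporter. Signal is reporter mRNA after 24 h treatment.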

[3] = target: mouse Peroxisome Proliferator-activated Receptor gamma (PPARg), Pparg (gene 19016) (UniProt P37238); experiment: ATG_mPPARg_XSP2: Attagene TRANS-FACTORIAL Multi-Species (XSP2) HepG2 Assay for mouse Peroxisome Proliferator-activated Receptor gamma (PPARg) (AID 2283830);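 note: hits are gains in reporter mRNA above DMSO so AC50 marks activation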
Chain of mouse Peroxisome Proliferator-activated Receptor gamma (PPARg), Pparg (gene 19016) (P37238 whole entry, looked up, the tested form may be a part): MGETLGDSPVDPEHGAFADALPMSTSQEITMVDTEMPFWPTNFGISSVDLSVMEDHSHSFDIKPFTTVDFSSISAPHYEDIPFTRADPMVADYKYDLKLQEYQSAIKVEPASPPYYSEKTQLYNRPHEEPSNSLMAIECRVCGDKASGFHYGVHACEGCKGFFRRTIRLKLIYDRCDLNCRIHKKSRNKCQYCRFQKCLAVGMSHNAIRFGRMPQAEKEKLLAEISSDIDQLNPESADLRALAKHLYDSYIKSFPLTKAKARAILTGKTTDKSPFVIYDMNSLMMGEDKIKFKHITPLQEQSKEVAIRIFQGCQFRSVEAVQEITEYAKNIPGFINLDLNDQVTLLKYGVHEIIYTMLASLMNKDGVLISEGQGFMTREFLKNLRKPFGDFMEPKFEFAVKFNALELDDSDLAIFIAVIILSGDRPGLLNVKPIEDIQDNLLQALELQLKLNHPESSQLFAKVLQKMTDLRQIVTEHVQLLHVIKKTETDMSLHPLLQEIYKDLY
Procedure, shortened: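 HepG2 cells transiently transfected with GAL4-UAS reporter units for chimeric NR-Gal4 proteins including mouse PPARg, exposed 24 h; medium contained 3 nM 6-alpha-fluorotestosterone and 1.5 nM norgestrel. Reporter mRNA quantified by RT-PCR, HpaI digestion and capillary electrophoresis, vs DMSO.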

[4] = target: Nuclear receptor subfamily 1 group I member 2 (Mus musculus) (UniProt O54915); experiment: ATG_mPXR_XSP2: Attagene TRANS-FACTORIAL Multi-Species (XSP1) HepG2 Assay for mouse Pregnane X Receptor (PXR) (AID 2283831)
Chain of Nuclear receptor subfamily 1 group I member 2 (Mus musculus) (O54915 whole entry, looked up, the tested form may be a part): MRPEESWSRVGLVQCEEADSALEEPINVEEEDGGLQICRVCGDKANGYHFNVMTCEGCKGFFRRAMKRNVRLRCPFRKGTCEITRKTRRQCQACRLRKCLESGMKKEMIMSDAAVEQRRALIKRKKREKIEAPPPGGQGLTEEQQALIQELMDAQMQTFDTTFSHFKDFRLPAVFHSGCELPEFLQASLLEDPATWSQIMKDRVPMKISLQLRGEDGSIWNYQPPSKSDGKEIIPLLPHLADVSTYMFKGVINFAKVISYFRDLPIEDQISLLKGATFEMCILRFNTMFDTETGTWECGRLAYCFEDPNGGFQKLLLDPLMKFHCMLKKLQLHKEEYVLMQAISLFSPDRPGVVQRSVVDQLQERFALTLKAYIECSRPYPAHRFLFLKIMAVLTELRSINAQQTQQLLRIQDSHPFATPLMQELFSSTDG
Procedure, shortened: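 Reporter transcripts were quantified by RT-PCR, FAM primer extension, HpaI digestion and capillary electrophoresis after 24 h of chemical exposure in transiently transfected HepG2 cells carrying chimeric receptor-GAL4 constructs; DMSO served as baseline.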

[5] = tested on: turtle Thyroid Hormone Receptor, alpha (TRa), gene 101949057; experiment: ATG_trTRa_XSP2: Attagene TRANS-FACTORIAL Multi-Species (XSP1) HepG2 Assay for turtle Thyroid Hormone Receptor, alpha (TRa) (AID 2283834);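 note: hits raise reporter mRNA over the DMSO baseline so AC50 marks activators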
Procedure, shortened: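 Transfection of HepG2 with multiple reporter transcription units, then chemical dosing for 24 h. Total RNA was reverse-transcribed, reporter sequences PCR-amplified and FAM-labelled, then sized by capillary electrophoresis. DMSO served as baseline.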

[6] = ATG_M_61_XSP2: Attagene TRANS-FACTORIAL Multi-Species (XSP2) HepG2 Assay for M61 Transcription Factor (Internal Marker) (AID 2283835; active = hit-call score of the fitted dose curve at least 0.9, where 1 is the maximum; inactive = score below 0.9;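 note: reporter mRNA of an internal background marker read by RT-PCR and capillary electrophoresis; active means a rise in signal above the DMSO baseline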)
Procedure, shortened: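 First, HepG2 cells are transfected with reporter units under GAL4-UAS control. Next, chemicals are applied for 24 h. Then total RNA is reverse-transcribed, amplified, fluorescently labelled and sized by capillary electrophoresis, with gain of signal scored against DMSO.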

[7] = CEETOX_H295R_11DCORT_noMTC: CeeTox H295R High-throughput Steroidogenesis Assay for 11-Deoxycortisol (11DCORT), maximum tolerated concentration (MTC) filtered results only (AID 2283911; active = hit-call score of the fitted dose curve at least 0.9, where 1 is the maximum; inactive = score below 0.9); conditions: actives raise or lower the signal
Procedure, shortened: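 Steroidogenesis was stimulated in H295R cells with 10 uM forskolin for 48 h before a 48 h chemical exposure. Secreted 11-deoxycortisol was measured by tandem mass spectrometry and fitted bidirectionally against DMSO controls.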

[8] = CEETOX_H295R_OHPREG_noMTC: CeeTox H295R High-throughput Steroidogenesis Assay for OH-Pregnenolone (OHPREG), maximum tolerated concentration (MTC) filtered results only (AID 2283912; active = hit-call score of the fitted dose curve at least 0.9, where 1 is the maximum; inactive = score below 0.9); conditions: actives raise or lower the signal
Procedure, shortened: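 Steroidogenesis in H295R cells (OECD 456, modified): after 48 h forskolin priming and 48 h chemical treatment, secreted 17alpha-hydroxypregnenolone is measured by HPLC-MS/MS. Activity is fitted in both directions against DMSO; concentrations are not filtered by MTT-based MTC.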

[9] = CEETOX_H295R_OHPROG_noMTC: CeeTox H295R High-throughput Steroidogenesis Assay for OH-Progesterone (OHPROG), maximum tolerated concentration (MTC) filtered results only (AID 2283914; active = hit-call score of the fitted dose curve at least 0.9, where 1 is the maximum; inactive = score below 0.9); conditions: actives raise or lower the signal
Procedure, shortened: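 Forskolin 10 uM, 48 h prestim → test cmpd in DMSO (0.1% final), 48 h → medium MTBE extraction → LC-MS/MS quant of 17alpha-OH-progesterone. Bidirectional fit vs DMSO; no MTT-based MTC filtering.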

[10] = CEETOX_H295R_ANDR_noMTC: CeeTox H295R High-throughput Steroidogenesis Assay for Androstenedione (ANDR), maximum tolerated concentration (MTC) filtered results only (AID 2283915; active = hit-call score of the fitted dose curve at least 0.9, where 1 is the maximum; inactive = score below 0.9); conditions: actives raise or lower the signal
Procedure, shortened: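 H295R cells, passage 10 or below, prestimulated 48 h with 10 uM forskolin, then exposed 48 h to chemical in 0.1% DMSO. Medium androstenedione extracted with MTBE, quantified by HPLC-MS/MS; concentrations not MTC-filtered; bidirectional fit versus DMSO.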

[11] = CEETOX_H295R_CORTISOL_noMTC: CeeTox H295R High-throughput Steroidogenesis Assay for Cortisol, maximum tolerated concentration (MTC) filtered results only (AID 2283916; active = hit-call score of the fitted dose curve at least 0.9, where 1 is the maximum; inactive = score below 0.9); conditions: actives raise or lower the signal
Procedure, shortened: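 Cortisol secretion measured by LC-MS/MS after 48 h chemical treatment (final 0.1% DMSO) of forskolin-primed (10 uM, 48 h) H295R cells; gain or loss fitted relative to DMSO, without maximum-tolerated-concentration filtering.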

[12] = CEETOX_H295R_CORTIC_noMTC: CeeTox H295R High-throughput Steroidogenesis Assay for Corticosterone (CORTIC), maximum tolerated concentration (MTC) filtered results only (AID 2283917; active = hit-call score of the fitted dose curve at least 0.9, where 1 is the maximum; inactive = score below 0.9); conditions: actives raise or lower the signal
Procedure, shortened: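 Following OECD 456 with minor changes, H295R cultures received 10 uM forskolin for 48 h, then test chemical at 0.1% DMSO for 48 h. Media steroids were extracted and measured by LC-MS/MS.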

[13] = target: Peroxisome proliferator-activated receptor gamma (Homo sapiens) (UniProt P37231); experiment: ATG_hPPARg_XSP2: Attagene TRANS-FACTORIAL Multi-Species (XSP2) HepG2 Assay for human Peroxisome Proliferator-activated Receptor gamma (PPARg) (AID 2283829);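 note: actives raise reporter mRNA above DMSO so AC50 reflects PPARg activation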
Chain of Peroxisome proliferator-activated receptor gamma (Homo sapiens) (P37231 whole entry, looked up, the tested form may be a part): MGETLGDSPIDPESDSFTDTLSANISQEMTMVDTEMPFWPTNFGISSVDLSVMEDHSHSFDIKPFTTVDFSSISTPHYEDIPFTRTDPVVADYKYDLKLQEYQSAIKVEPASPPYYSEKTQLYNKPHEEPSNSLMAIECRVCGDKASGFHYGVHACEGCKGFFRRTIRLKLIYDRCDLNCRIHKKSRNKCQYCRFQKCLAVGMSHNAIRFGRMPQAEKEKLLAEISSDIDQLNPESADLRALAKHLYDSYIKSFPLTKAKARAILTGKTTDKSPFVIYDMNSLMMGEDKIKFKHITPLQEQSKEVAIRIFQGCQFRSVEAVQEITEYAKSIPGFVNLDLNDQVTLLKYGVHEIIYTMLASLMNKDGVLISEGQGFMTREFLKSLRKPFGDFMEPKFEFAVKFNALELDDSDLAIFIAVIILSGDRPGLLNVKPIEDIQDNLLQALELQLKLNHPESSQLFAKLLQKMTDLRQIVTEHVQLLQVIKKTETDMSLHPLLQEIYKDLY
Procedure, shortened: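 After transfecting HepG2 with GAL4-UAS reporter constructs, cells are dosed for 24 h; total RNA is reverse-transcribed, PCR-amplified, FAM-labeled, HpaI-digested and resolved by capillary electrophoresis. Activity is measured as mRNA induction relative to DMSO.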

[14] = target: zebrafish Thyroid Hormone Receptor alpha (TRa), thraa (gene 30670) (UniProt Q98867); experiment: ATG_zfTRa_XSP2: Attagene TRANS-FACTORIAL Multi-Species (XSP1) HepG2 Assay for zebrafish Thyroid Hormone Receptor alpha (TRa) (AID 2283832);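 note: actives raise zebrafish TRa-Gal4 reporter transcript above DMSO baseline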
Chain of zebrafish Thyroid Hormone Receptor alpha (TRa), thraa (gene 30670) (Q98867 whole entry, looked up, the tested form may be a part): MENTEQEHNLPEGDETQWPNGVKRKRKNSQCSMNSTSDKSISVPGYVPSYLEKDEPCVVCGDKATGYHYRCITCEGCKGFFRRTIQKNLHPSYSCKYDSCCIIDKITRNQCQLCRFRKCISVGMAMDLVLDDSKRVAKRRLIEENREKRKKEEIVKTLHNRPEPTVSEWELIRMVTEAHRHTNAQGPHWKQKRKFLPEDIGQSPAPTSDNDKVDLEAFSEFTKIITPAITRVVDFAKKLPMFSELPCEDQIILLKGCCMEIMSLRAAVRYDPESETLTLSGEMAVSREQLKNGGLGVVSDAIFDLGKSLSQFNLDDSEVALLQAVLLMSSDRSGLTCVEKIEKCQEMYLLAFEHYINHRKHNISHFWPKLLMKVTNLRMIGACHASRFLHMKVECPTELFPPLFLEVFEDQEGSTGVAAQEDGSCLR
Procedure, shortened: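 Transient transfection of human HepG2 with GAL4-UAS reporter units, then 24 h chemical treatment. RNA isolated, reverse-transcribed, PCR-amplified, FAM-labelled, HpaI-digested and run on capillary electrophoresis. Gain-of-signal relative to DMSO.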

[15] = tested on: zebrafish Peroxisome Proliferator-activated Receptor gamma (PPARg), gene 557037; experiment: ATG_zfPPARg_XSP2: Attagene TRANS-FACTORIAL Multi-Species (XSP2) HepG2 Assay for zebrafish Peroxisome Proliferator-activated Receptor gamma (PPARg) (AID 2283833);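 note: actives increase reporter signal over DMSO so AC50 reflects activation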
Procedure, shortened: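 Multi-species TRANS format in HepG2, 24 h dosing; medium also contained 3 nM 6-alpha-fluorotestosterone and 1.5 nM norgestrel to stimulate androgen receptor. Zebrafish PPARg-GAL4 induced reporter mRNA was measured by RT-PCR/capillary electrophoresis.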

[16] = target: zebrafish Thyroid Hormone Receptor beta (TRb), thrb (gene 30607) (UniProt Q9PVE4); experiment: ATG_zfTRb_XSP2: Attagene TRANS-FACTORIAL Multi-Species (XSP1) HepG2 Assay for zebrafish Thyroid Hormone Receptor beta (TRb) (AID 2283836)
Chain of zebrafish Thyroid Hormone Receptor beta (TRb), thrb (gene 30607) (Q9PVE4 whole entry, looked up, the tested form may be a part): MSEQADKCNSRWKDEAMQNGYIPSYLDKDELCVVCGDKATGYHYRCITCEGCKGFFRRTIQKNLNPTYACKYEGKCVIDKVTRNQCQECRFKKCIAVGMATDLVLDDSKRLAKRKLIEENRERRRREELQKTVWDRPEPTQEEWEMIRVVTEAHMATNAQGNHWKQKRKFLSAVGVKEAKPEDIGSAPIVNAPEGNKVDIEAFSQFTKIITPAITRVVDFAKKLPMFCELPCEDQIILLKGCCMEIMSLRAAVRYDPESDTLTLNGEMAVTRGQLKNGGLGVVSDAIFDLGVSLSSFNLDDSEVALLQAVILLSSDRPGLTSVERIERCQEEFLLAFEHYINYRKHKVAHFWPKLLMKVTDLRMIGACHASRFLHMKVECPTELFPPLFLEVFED
Procedure, shortened: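 Human liver HepG2, transient MRTU transfection (NR-Gal4 chimeras, GAL4-UAS reporters); 24 h compound exposure; total RNA → oligo(dT) RT → PCR → 6-FAM label → HpaI cut → CE fluorescence. DMSO = negative control/baseline.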

[17] = ATG_XTT_Cytotoxicity_XSP2: Cytotoxicity Assessment in the Attagene TRANS-FACTORIAL Multi-Species (XSP2) HepG2 Assay (AID 2283837)
Procedure, shortened: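 HepG2 cells, transiently transfected with multiple reporter constructs, exposed to chemical for 24 h. Cell number assessed with XTT fluorescence read-out; loss of signal fitted relative to DMSO.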

[18] = target: frog Thyroid hormone Receptor alpha (TRa), thra-a (gene 397942) (UniProt P15204); experiment: ATG_frTRa_XSP2: Attagene TRANS-FACTORIAL Multi-Species (XSP2) HepG2 Assay for frog Thyroid hormone Receptor alpha (TRa) (AID 2283839)
Chain of frog Thyroid hormone Receptor alpha (TRa), thra-a (gene 397942) (P15204 whole entry, looked up, the tested form may be a part): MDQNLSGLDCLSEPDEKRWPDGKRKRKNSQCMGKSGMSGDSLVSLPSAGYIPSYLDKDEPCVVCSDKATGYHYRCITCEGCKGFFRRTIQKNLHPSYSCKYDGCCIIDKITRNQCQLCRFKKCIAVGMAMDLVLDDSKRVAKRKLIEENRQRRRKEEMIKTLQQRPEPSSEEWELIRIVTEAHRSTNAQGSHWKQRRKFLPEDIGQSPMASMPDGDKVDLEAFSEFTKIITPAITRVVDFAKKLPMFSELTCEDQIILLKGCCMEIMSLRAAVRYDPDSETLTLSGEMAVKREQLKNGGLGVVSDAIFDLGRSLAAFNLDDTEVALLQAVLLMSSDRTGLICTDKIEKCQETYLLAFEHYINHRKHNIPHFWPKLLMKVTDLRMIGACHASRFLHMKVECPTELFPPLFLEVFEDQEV
Procedure, shortened: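 Transfect HepG2 with multiple reporter units (GAL4-UAS), dose chemical, incubate 24 h. Isolate RNA, reverse-transcribe, PCR-amplify reporter, label with 6-FAM by primer extension, digest with HpaI, run capillary electrophoresis; induction scored against DMSO.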

[19] = target: human Thyroid hormone Receptor alpha (TRa), THRA (gene 7067) (UniProt P10827); experiment: ATG_hTRa_XSP2: Attagene TRANS-FACTORIAL Multi-Species (XSP2) HepG2 Assay for human Thyroid hormone Receptor alpha (TRa) (AID 2283838)
Chain of human Thyroid hormone Receptor alpha (TRa), THRA (gene 7067) (P10827 whole entry, looked up, the tested form may be a part): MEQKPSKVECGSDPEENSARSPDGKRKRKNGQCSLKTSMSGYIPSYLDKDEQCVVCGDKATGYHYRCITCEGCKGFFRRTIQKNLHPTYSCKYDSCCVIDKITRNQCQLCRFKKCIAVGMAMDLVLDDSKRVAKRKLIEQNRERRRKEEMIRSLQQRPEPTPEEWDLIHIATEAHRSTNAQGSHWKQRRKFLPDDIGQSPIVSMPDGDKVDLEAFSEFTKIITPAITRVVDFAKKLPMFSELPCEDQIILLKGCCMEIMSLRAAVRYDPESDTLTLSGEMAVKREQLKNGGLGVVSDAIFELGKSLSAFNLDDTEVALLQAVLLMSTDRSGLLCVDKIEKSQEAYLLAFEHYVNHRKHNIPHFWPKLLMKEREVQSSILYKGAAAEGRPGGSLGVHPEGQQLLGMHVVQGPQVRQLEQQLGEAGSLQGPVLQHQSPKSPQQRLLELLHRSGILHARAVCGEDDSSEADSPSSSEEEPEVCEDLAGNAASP
Procedure, shortened: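 HepG2 cells were transiently transfected with GAL4-UAS reporter units for chimeric human TRa-Gal4 and dosed for 24 hours, with 3 nM 6-alpha-fluorotestosterone and 1.5 nM norgestrel present. Reporter mRNA was quantified by RT-PCR, FAM labelling and capillary electrophoresis, with gain of signal fitted versus DMSO.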

[20] = target: human Thyroid hormone Receptor beta (TRb), THRB (gene 7068) (UniProt P10828); experiment: ATG_hTRb_XSP2: Attagene TRANS-FACTORIAL Multi-Species (XSP2) HepG2 Assay for human Thyroid hormone Receptor beta (TRb) (AID 2283840);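 note: actives raise reporter mRNA so potency reflects agonist-like gain of signal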
Chain of human Thyroid hormone Receptor beta (TRb), THRB (gene 7068) (P10828 whole entry, looked up, the tested form may be a part): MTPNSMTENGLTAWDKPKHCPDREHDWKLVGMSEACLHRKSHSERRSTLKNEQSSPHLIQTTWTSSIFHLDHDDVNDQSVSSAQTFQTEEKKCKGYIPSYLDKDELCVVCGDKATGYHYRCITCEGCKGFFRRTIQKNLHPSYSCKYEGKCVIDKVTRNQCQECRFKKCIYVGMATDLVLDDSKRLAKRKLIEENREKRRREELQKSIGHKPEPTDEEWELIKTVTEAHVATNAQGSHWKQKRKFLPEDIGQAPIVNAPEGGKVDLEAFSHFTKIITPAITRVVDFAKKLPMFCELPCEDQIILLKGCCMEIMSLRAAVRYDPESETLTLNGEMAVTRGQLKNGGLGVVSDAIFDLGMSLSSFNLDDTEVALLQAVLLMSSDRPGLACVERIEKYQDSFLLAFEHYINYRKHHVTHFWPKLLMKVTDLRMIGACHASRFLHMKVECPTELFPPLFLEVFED
Procedure, shortened: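 Transient transfection of human HepG2 with multi-species NR-Gal4/GAL4-UAS reporter constructs; 24 h compound treatment; RNA isolation, reverse transcription, PCR and HpaI digest; capillary electrophoresis of labeled fragments; activity fitted upward versus DMSO.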

Measured: AC50

c1ccc(Nc2cccc3ccccc23)cc1
inactive: [1]

CC(C)(C)NC(=O)[C@H]1CC[C@H]2[C@@H]3CC[C@H]4NC(=O)C=C[C@]4(C)[C@H]3CC[C@]12C
active: [2] 100 µM | [4] 2.09 µM | [5] 25.9 µM
inactive: [3] | [6]

N#Cc1ccc(C(c2ccc(C#N)cc2)n2cncn2)cc1
inactive: [7] | [8] | [9] | [10] | [12]
active: [11] 4.92 µM

COc1ccc(C(=O)/C(Br)=C\C(=O)O)cc1
active: [7] 65.2 µM | [8] 14.2 µM | [9] 58.3 µM | [10] 39.2 µM | [11] 50 µM | [12] 57.8 µM

Cc1ccc([N+](=O)[O-])cc1N
inactive: [1]

CCCCCCCCCC[N+](C)(CCCCCCCCCC)CCC[Si](OC)(OC)OC
inactive: [1]

CN(C)c1ccc2nc3ccc(=[N+](C)C)cc-3sc2c1
active: [1] 50 µM

C/C=C/C=C/CCCCCCCO
inactive: [1]

CCCC=C(C=O)CC
inactive: [7] | [8] | [9] | [11] | [12]

N#Cc1ccc(C2CCCc3cncn32)cc1 (configuration not stated)
active: [9] 2.31 µM | [11] 2.52 µM | [12] 1.44 µM
not listed: [1] | [10] | [19] | [20]
inactive: all other assays above

CCCCCCCOC(=O)c1ccc(O)cc1
inactive: [1]

O=C(O)c1cc(O)c2ccccc2c1O
inactive: [1]

O=C(OCCc1ccccc1)c1ccccc1
inactive: [1]

Oc1ccccc1Cc1ccccc1O
inactive: [4] | [14] | [15] | [5] | [6] | [16] | [17] | [19] | [18] | [20]
active: [2] 27 µM and 10.5 µM | [13] 43.4 µM and 30.3 µM | [3] 58.3 µM and 34.4 µM | [4] 26.3 µM

O=C(OCc1ccccc1)c1ccc(O)cc1
inactive: [1]

Oc1ccc(-c2ccccc2)c(Cl)c1
inactive: [4] | [14] | [15] | [5] | [16] | [19] | [18] | [20] | [1]
active: [2] 5.62 µM and 3.17 µM | [13] 33.4 µM and 28.7 µM | [3] 33.4 µM | [17] 85.4 µM

CC(C)c1ccc(O)c(C(C)C)c1
inactive: [1] | [7] | [8] | [9] | [11]
active: [12] 31.2 µM

C=CCOC(=O)c1ccc(C(=O)OCC=C)c(C(=O)OCC=C)c1
inactive: [1]

O=C(Nc1ccccc1)c1cc(Cl)ccc1O
inactive: [1]
